# Results from PubChem BioAssay AID463173 (ICCB-Longwood Screening Facility, Harvard Medical School, 2010).
# In all, about 52,000 compounds went through this assay and about 4,300 (8.3%) were called active. The sample holds actives, similar compounds and a random draw of the others, so the mix is not that of the screen. Values without a mark were called inactive. Rule as the data show it: active = survival mostly below about 52% (no sharp cut-off); inactive = mostly above about 56%.
# Test system: DeltatarO mutant
# Assay: growth inhibition of S. aureus wild type versus tarO mutant, primary screen, teichoic acid synthesis inhibitors, RN4220, OD600 (AID 463173)
# Conditions: OD600, 18 h, active compounds read low, screened at 18.75 µg/mL (by protocol)
row,SMILES,survival
1,COc1ccc(NC(=O)Nc2nnc(N3CCCCCC3)s2)cc1,72%
2,CCOc1ccccc1NS(=O)(=O)c1cnc(N)nc1,-1% (active)
3,O=C(CCCn1c(=O)c2ccccc2n(CC(=O)Nc2cccc(Cl)c2)c1=O)NCc1ccc2c(c1)OCO2,76%
4,Cc1ccc2oc(C(=O)Nc3ccc(S(=O)(=O)N(C)Cc4ccccc4)cc3)cc(=O)c2c1,50%
5,O=C(Nc1cccc(O)c1)c1cc2nc(-c3ccc(Br)cc3)cc(C(F)(F)F)n2n1,120%
6,CCc1ccc(NC(=O)C2CCC(CNS(=O)(=O)c3cccs3)CC2)cc1 (stereo not given),94%
7,CC1(C)CC(=O)c2cc(-c3nc(-c4ccc(Cl)cc4)cs3)c(=O)n(-c3cccc(F)c3)c2C1,70%
8,Cc1ccc(NC(=O)CN2C(=O)CCn3nc(-c4cccn4C)cc32)c(Cl)c1,115%
9,CCOc1ccc(-c2cc(C(=O)NCc3ccc(C)cc3)c3ccccc3n2)cc1,87%
10,Cc1ccccc1N(C)C(=O)c1noc2c1COc1ccccc1-2,72%
11,CCc1ccc(Cn2nnc3c(=O)[nH]c(C4CCCN(C(=O)c5cccc(Cl)c5)C4)nc32)cc1 (stereo not given),74%
12,Cc1ccc(Cl)cc1N1CCN(C(=O)c2ccc3c(Cl)c4c(nc3c2)CCCC4)CC1,31% (active)
13,CCOc1ccc(Nc2cc(C)nc3nncn23)cc1,60%
14,COc1ccc(Nc2ncc(C(=O)Nc3cc(Cl)c(OC)cc3OC)c3ccccc23)cc1,72%
15,CCC(=O)C1=C(c2ccc(F)cc2)N(C(=O)CC)n2cnnc2S1,128%
16,CCc1ccc(CSc2nc(-c3ccc(OC)cc3)nc3c2Cc2c(CO)cnc(C)c2O3)cc1,72%
17,Cc1cccc(CC(=O)Nc2ccc3nc(N4CCC(C)CC4)cc(C)c3c2)c1,4% (active)
18,COc1cccc(CNC(=O)Cn2c(SCC(=O)Nc3ccc(C)c(C)c3)nc3ccccc32)c1,87%
19,CCCCNC(=O)CSc1nc(-c2ccc(OC)cc2)cc(C(F)(F)F)n1,66%
20,Cc1ccccc1CSCc1ccc(C(=O)NCCc2ccccc2)o1,83%
21,Cc1ccc([C@H]2Nc3ccc(S(=O)(=O)Nc4cccc(Cl)c4C)cc3[C@H]3C=CC[C@H]32)cc1,50%
22,COc1ccc2nc(SCC(=O)NC3CCCCC3C)c(C#N)cc2c1 (stereo not given),89%
23,Cc1ccc(C)c(N2CCN(S(=O)(=O)c3ccc4c(c3)CC(=O)N4C)CC2)c1,125%
24,Cc1ccc(CNC(=O)C2CCCN(c3nc4c(C)cc(C)cc4s3)C2)cc1 (stereo not given),94%
25,COc1ccc(NC(=O)c2ccco2)cc1NC(=O)c1cc(Cl)ccc1OC,49%
26,Cc1cc(OC(C)C(=O)N(Cc2ccco2)Cc2ccccc2F)cc(C)c1Cl (stereo not given),81%
27,CCc1ccc(N(CC)C(=O)c2cc3c(=O)oc4ccc(C)cc4c3s2)cc1,42% (active)
28,Nc1n[nH]c2nc(C(F)(F)F)cc(=O)n12,62%

row,SMILES,survival
1,CCN(CC)c1ccc(-c2nc(-c3ccco3)no2)cc1[N+](=O)[O-],47%
2,Cc1cccc(NC(=O)CN2c3ccccc3S(=O)(=O)c3ccccc32)c1C,0% (active)
3,COc1ccccc1-c1noc(-c2ccc(N3CCN(c4ccccc4)CC3)c([N+](=O)[O-])c2)n1,44% (active)
4,COc1ccc(C(=O)Nc2nnc(C(C)C)s2)cc1OC,55%
5,CCCCn1cc2c(c1-c1ccccc1Br)c(=O)n(C)c(=O)n2C,76%
6,COC(=O)C1(CO)NC(c2ccccc2F)C2C(=O)N(c3ccccc3)C(=O)C21 (stereo not given),86%
7,COc1ccc(N2CCN(C(=O)CCn3c(=O)c4cccn4c4cccnc43)CC2)cc1,80%
8,CCOC(=O)c1cnc2c(C)c(Cl)ccc2c1NCCc1ccccc1,-3% (active)
9,CCOc1ccc(NC(=O)CCNS(=O)(=O)c2cccc3nsnc23)cc1,52%
10,Cc1oc(-c2cccc(Br)c2)nc1CN1CCC(C(=O)NCCc2ccc(Cl)cc2)CC1,76%
11,COc1cccc(C2=CC(c3ccc(OC)c(OC)c3OC)n3ncnc3N2)c1 (stereo not given),91%
12,CCOc1ccc2nc(NC3=NCCC(=O)N3)nc(C)c2c1,80%
13,CCc1ccccc1NC(=O)Cn1c(=O)n(CCCS(=O)(=O)C2CCCCC2)c(=O)c2ccccc21,86%
14,CCSc1nn(CC(=O)Nc2ccc(C(=O)OC)cc2)c(N)c1S(=O)(=O)c1ccc(C)cc1,37% (active)
15,Cc1ccc(C(=O)CSc2nc(-c3ccccc3)nc3c2CCCC3)cc1,36% (active)
16,CCOC(=O)c1c(Oc2ccc(C(=O)OC)cc2)nnc(-c2ccccc2)c1-c1ccccc1,74%
17,CCOc1cccc(C(=O)Nc2nc3c(s2)CC(C(C)(C)C)CC3)c1 (stereo not given),77%
18,Cn1cc(CCCC(=O)NCc2ccccc2Cl)c2ccccc21,75%
19,Cc1cc(C)c(NS(=O)(=O)c2ccc(-c3coc(C)n3)cc2)c(C)c1,94%
20,O=C1CC(c2ccccc2)Sc2nc(-c3ccc(F)cc3)nn21 (stereo not given),81%
21,Cc1cc(Nc2ccccc2F)n2nc(-c3ccccc3)nc2n1,47%
22,Cn1c(=O)n(C)c2cc(N3CCOCC3)c(NS(=O)(=O)c3ccc(C(C)(C)C)cc3)cc21,81%
23,Cc1cc(N2CCN(C)CC2)nc2ccc(NC(=O)Nc3cccc(Cl)c3)cc12,70%
24,Cc1ccc(S(=O)(=O)c2nnn3c2nc(N2CCC(C)CC2)c2cc(Cl)ccc23)cc1C,78%
25,Fc1ccccc1N1CCN(c2c3c(nc4nncn24)CCC3)CC1,81%
26,CCOc1ccc(OCc2ccc(C(=O)Nc3cc(OC)c(OC)c(OC)c3)o2)cc1,54% (active)
27,COc1ccc(CNc2oc(-c3ccc(COc4ccc(Cl)cc4)o3)nc2C#N)cc1,97%
